# Data published in PubChem BioAssay.
# Active and inactive are the calls of the source.
# How the values were obtained:
# [1] = binders of probe aFSTL3 on microarray, primary screen, stem cell growth factor project, biochemical, small-molecule microarray, fluorescence 635/667 (AID 1064); details: higher = more signal;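 also: measures binding of the biotinylated anti-FSTL3 antibody to printed compounds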
# [2] = binders from COS7 lysate, DM2A8 probe, primary screen, torsin A project, cell lysate, small-molecule microarray, fluorescence 635/667 (AID 1065); details: higher = more signal, COS7 lysate expressing mutant human TOR1A
# [3] = binders of probe aFGF2 on microarray, primary screen, stem cell growth factor project, biochemical, small-molecule microarray, fluorescence 635/667 (AID 1067); details: higher = more signal;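 also: measures binding of biotinylated aFGF2 protein to printed compounds on slides; z-score merges feature fluorescence and signal-to-noise across triplicate slides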
# [4] = binders of probe aFGF10 on microarray, primary screen, stem cell growth factor project, biochemical, small-molecule microarray, fluorescence 635/667 (AID 1071); details: higher = more signal;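 also: score merges 667 nm spot intensity and signal to noise from triplicate slides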
# [5] = biological target: Neurogenic locus notch homolog protein 2 (Homo sapiens) (UniProt Q04721); assay: Notch2 binders on small-molecule microarrays, primary screen, biochemical, small-molecule microarray, 635 nm fluorescence, stem cell growth factors (AID 1073); details: Notch2 binding, higher = more signal
# Neurogenic locus notch homolog protein 2 (Homo sapiens), sequence (Q04721 whole entry, looked up, canonical isoform): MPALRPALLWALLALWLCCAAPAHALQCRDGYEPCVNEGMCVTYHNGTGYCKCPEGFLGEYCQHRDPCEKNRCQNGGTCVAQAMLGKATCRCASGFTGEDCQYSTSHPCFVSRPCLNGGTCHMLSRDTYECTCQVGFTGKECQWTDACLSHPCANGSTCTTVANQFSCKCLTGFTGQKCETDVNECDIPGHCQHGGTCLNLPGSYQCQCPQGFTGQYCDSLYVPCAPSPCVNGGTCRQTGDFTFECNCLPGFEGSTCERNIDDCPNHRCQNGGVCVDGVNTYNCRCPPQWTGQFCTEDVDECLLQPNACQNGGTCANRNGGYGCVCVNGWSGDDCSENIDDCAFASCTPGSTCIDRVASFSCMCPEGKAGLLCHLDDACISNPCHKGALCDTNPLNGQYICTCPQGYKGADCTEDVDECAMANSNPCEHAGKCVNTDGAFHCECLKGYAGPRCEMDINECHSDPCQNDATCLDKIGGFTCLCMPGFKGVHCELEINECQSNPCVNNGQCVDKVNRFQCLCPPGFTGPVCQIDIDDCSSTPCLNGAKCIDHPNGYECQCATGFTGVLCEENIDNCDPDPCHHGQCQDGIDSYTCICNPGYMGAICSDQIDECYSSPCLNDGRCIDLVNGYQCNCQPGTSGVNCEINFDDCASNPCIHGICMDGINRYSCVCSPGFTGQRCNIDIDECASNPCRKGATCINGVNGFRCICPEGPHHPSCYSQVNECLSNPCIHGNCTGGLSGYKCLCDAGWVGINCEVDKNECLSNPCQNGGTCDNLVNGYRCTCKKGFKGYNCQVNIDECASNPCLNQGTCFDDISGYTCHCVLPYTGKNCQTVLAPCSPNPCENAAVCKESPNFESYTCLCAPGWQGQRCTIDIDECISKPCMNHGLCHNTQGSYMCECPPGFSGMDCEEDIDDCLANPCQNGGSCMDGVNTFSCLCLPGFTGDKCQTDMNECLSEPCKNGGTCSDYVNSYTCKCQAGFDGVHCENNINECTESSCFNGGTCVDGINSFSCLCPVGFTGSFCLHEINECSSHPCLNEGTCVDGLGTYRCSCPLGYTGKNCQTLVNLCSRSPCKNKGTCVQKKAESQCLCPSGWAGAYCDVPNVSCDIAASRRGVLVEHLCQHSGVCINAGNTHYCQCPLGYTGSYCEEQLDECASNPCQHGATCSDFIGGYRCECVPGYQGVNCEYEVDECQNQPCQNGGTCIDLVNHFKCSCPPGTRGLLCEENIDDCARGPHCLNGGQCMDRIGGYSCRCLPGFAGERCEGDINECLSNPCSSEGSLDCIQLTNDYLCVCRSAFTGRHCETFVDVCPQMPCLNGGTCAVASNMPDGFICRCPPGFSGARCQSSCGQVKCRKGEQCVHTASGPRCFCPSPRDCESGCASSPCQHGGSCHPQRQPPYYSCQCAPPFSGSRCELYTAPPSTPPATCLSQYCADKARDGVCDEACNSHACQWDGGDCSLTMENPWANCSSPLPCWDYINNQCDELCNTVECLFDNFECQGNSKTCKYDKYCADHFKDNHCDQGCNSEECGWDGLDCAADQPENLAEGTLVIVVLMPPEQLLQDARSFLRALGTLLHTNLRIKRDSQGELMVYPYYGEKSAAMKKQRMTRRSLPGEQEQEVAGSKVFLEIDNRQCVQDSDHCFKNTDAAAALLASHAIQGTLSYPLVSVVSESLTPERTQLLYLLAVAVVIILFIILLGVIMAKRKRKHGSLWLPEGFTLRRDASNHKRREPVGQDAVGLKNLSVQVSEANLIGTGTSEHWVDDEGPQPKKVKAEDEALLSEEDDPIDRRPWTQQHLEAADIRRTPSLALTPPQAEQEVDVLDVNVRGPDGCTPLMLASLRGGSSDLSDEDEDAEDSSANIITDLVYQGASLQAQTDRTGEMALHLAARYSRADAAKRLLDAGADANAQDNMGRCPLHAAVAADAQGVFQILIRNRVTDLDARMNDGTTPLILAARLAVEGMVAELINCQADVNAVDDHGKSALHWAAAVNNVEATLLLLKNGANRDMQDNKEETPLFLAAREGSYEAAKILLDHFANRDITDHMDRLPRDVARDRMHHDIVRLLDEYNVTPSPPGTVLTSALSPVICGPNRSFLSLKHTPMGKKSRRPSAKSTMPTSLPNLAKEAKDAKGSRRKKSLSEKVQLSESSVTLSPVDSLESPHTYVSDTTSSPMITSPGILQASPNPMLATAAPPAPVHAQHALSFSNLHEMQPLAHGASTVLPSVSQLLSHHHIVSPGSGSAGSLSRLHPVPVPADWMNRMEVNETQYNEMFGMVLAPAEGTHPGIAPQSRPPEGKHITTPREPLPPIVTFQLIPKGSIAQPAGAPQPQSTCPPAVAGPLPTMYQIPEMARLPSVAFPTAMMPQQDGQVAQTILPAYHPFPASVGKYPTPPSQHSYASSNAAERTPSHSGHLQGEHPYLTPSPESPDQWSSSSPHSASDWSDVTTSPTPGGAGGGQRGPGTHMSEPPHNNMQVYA
# [6] = biological target: Pro-neuregulin-1, membrane-bound isoform (Homo sapiens) (UniProt Q02297); assay: NRG1 binders on small-molecule microarrays, primary screen, psychiatric disease protein project, biochemical, small-molecule microarray, fluorescence 635/667 (AID 1075); details: NRG1 binding, 635 nm fluorescence, higher = more signal;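 also: score combines 667 nm spot fluorescence with signal to noise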
# Pro-neuregulin-1, membrane-bound isoform (Homo sapiens), sequence (Q02297 whole entry, looked up, the tested form may be a part, canonical isoform): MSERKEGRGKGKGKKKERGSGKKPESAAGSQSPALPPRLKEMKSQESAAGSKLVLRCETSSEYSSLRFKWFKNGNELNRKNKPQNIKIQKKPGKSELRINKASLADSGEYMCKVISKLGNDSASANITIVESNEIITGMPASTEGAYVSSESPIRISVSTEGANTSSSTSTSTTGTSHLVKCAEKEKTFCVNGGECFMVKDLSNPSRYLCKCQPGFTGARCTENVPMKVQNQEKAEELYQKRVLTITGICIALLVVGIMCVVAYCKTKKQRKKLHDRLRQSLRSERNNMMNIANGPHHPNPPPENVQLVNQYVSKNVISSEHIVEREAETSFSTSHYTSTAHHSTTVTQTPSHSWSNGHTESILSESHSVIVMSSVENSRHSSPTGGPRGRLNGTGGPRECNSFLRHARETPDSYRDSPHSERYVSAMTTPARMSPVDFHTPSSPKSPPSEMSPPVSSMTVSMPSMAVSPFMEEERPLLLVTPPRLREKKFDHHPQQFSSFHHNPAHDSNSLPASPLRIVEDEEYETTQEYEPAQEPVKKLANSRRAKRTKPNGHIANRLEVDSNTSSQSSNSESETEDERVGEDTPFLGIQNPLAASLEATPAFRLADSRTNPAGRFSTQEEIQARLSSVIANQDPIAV
# [7] = test system: Neuregulin-1 EGF-like domain; assay: binders of neuregulin-1 EGF-like domain, primary screen, biochemical, small-molecule microarray, 635 nm fluorescence (AID 1081); details: small-molecule microarray binding, higher = more signal;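 also: binding of the protein to compounds printed on small-molecule microarray slides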
# [8] = FRG1 promoter luciferase signal modulators, primary screen, FRG1 inhibition for FSHD, cell-based, C2C12 myotubes, firefly/Renilla luciferase, luminescence (AID 1084); details: higher = more signal, called active from +8 up or from −8 down
# [9] = binders of probe aFST on microarray, primary screen, stem cell growth factor project, biochemical, small-molecule microarray, fluorescence 635/667 (AID 1086); details: higher = more signal;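 also: score merges 667 nm fluorescence with signal-to-noise of each printed compound spot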
# [10] = binders of probe aHhip on microarray, primary screen, stem cell growth factor project, biochemical, small-molecule microarray, fluorescence 635/667 (AID 1087); details: higher = more signal;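 also: score merges spot fluorescence at 667nm with spot signal to noise ratio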
SMILES,composite z-score [1],composite z-score [2],composite z-score [3],composite z-score [4],composite z-score [5],composite z-score [6],composite z-score [7],z-score [8],composite z-score [9],composite z-score [10]
COc1ccc([Si](C)(C)[C@@H]2[C@@H](CC(=O)N3Cc4ccccc4C[C@H]3CO)O[C@]3(C(=O)N(Cc4ccc(N5C(=O)c6cccc7cccc5c67)cc4)c4ccccc43)[C@H]2C)cc1,-0.184,0.614,-0.0136,0.637,1.21,0.325,1.17,-1.88 (inactive),0.0242,-0.361
COC(=O)[C@@]1(Cc2ccc(OC)cc2)[C@H]2c3cc(C(=O)N(C)C)n(Cc4ccc(C)o4)c3C[C@H]2CN1C(=O)c1ccccc1,0.429,-0.342,0.0807,0.423,1.61,1.85,1.24,-0.472 (inactive),1.16,1.48
CC(C)c1ccc(NN2C(C(O)c3ccc(F)cc3)C=CC3C(=O)N(c4ccccc4)C(=O)C32)cc1 (stereo not given),-0.26,0.25,0.187,1,1.55,1.28,1.04,-0.38 (inactive),1.25,-0.118
CCCC[C@@H]1C[C@H]1[C@@H](NC(=O)c1cccs1)c1ccccc1C(F)(F)F,0.015,0.871,0.326,0.256,0.803,1.8,1.1,-0.0362 (inactive),-0.517,-0.115
Cc1ccc(N2C(=O)c3ccccc3[C@@H](C(=O)NCCCN(C)C)[C@@H]2c2ccc(CO)cc2)nc1,1.36,-0.538,0.111,-0.533,-0.854,1.02,1.44,0.298 (inactive),0.282,-0.757
CCCC[C@@H](O)C1=C(COC)C[C@H]2C(=O)N(Cc3ccccc3)C(=O)[C@H]2[C@H]1CO,-1.06,0.0076,-0.0969,0.58,0.395,0.179,0.159,0.646 (inactive),-0.173,-0.0645
COc1cc2c(cc1O)C(c1ccc(CN3CCCC3)cc1)N(Cc1cc3c(cc1Br)OCO3)CC2 (stereo not given),-0.373,-0.311,-0.0351,0.183,0.963,0.729,0.784,0.0296 (inactive),0.296,-0.201
O=C1C2C=CC(C(O)c3cccc(O)c3)N(Nc3ccc([N+](=O)[O-])cc3)C2C(=O)N1c1ccccc1 (stereo not given),-0.171,0.325,-0.0133,0.765,0.719,0.0076,0.63,0.125 (inactive),0.441,-0.136
O=C(Cc1ccccc1)[C@H]1C2C=CCCC(c3ccccc3)=C2CN1Cc1ccccc1 (stereo not given in full),-0.138,1.24,-0.085,0.0623,-0.0515,-0.473,-0.122,-1.2 (inactive),-0.205,0.0722
CO[C@H]1O[C@H](CO)[C@@H](OC(=O)Nc2ccc(Br)cc2)[C@@H]2OC(=O)[C@@H](Cc3ccccc3)C/C=C/C[C@H](Cc3ccccc3)C(=O)O[C@@H]12,-0.159,1.01,-0.07,0.79,1.15,1.25,1.09,0.147 (inactive),0.0279,-0.0645
COC(=O)[C@@]1(Cc2ccc(F)cc2)[C@H]2c3cc(C(=O)N(C)C)n(CCc4ccc(OC)c(Br)c4)c3C[C@H]2CN1C(=O)c1ccccc1,0.859,-0.694,0.361,0.675,0.716,0.988,1.29,3.92 (inactive),1.48,0.424
C=CC[C@@]1(C(=O)NCCCOC)N=C(c2ccc(OCCCO)cc2)O[C@@H]1c1ccccc1N=[N+]=[N-],0.165,0.252,0.0442,0.469,0.798,1.67,1.21,2.26 (inactive),1.06,-0.0645
COCCOC(=O)N1C(=O)[C@@]2(c3cc(C#CC4(O)CCCCCC4)ccc31)[C@H](C(=O)Nc1nc3ccccc3s1)[C@H]1C(=O)O[C@H](c3ccccc3)[C@H](c3ccccc3)N1[C@@H]2c1ccc(O)cc1,-0.304,0.442,-0.0202,0.539,1.24,1.46,1.2,0.21 (inactive),1.47,0.107
C=C[C@H]1C(C(=O)OCC)=CC[C@@H](c2ccccc2)N1S(=O)(=O)c1ccc(C)cc1,0.131,0.431,0.16,0.693,1.25,1.04,0.779,-3.11 (inactive),0.992,-0.266
CCCN1C(=O)[C@@]2(Cc3ccccc31)N=C(c1ccc(OCCCO)cc1)O[C@H]2c1ccccc1,0.654,0.27,-0.0909,0.181,0.697,1.55,1.21,-1.35 (inactive),0.193,-0.0852
COCCOC(=O)N1C(=O)[C@@]2(c3cc(C#CCCO)ccc31)[C@H](C(=O)Nc1nc3ccccc3s1)[C@H]1C(=O)O[C@H](c3ccccc3)[C@H](c3ccccc3)N1[C@@H]2c1ccc(O)cc1,-0.223,0.9,-0.0403,0.83,1.53,1.07,0.72,-0.948 (inactive),0.346,0.0505
Cc1ccc(S[C@]2(C(=O)NC(C)C)CC(=O)N(Cc3cc(C(F)(F)F)cc(C(F)(F)F)c3)[C@@H]2c2ccc(CO)cc2)cc1,0.0795,-0.662,-0.145,-0.898,-1.08,0.624,0.644,0.237 (inactive),-0.803,-0.236

SMILES,composite z-score [1],composite z-score [2],composite z-score [3],composite z-score [4],composite z-score [5],composite z-score [6],composite z-score [7],z-score [8],composite z-score [9],composite z-score [10]
CCCC=C(CCC)[C@@H](NC(=O)c1cccs1)c1ccc(C(=O)OC)cc1,2.23,0.392,0.905,1.1,0.592,0.028,0.648,0.874 (inactive),2.61,1.39
CCOC(=O)C1=CC[C@@H](c2ccccc2F)N(S(=O)(=O)c2ccc(C)cc2)[C@H]1c1ccccc1,-0.419,-0.0956,-0.0253,0.765,1.46,0.65,0.677,-3.46 (inactive),0.789,-0.11
CS(=O)(=O)CCOC(=O)C1=CC(CCCO)=CC(c2ccc(CN3CCCC3)cc2)N(Cc2sc3ccccc3c2Cl)C=C1C(=O)OCCS(C)(=O)=O (stereo not given),0.0681,2.14,0.198,1.3,1.62,2.16,1.22,0.168 (inactive),0.888,0.0053
COC(=O)[C@@]1(Cc2ccc(F)cc2)[C@H]2c3cc(C(=O)N4CCCC4)n(CCc4c[nH]c5ccccc45)c3C[C@H]2CN1C(=O)c1ccccc1,0.484,0.246,0.0869,0.439,1.62,2.06,1.22,-2.21 (inactive),1.05,0.245
CCC1=C2CN(Cc3ccccc3)[C@@H](C(=O)Cc3ccccc3)C2C=CCC1 (stereo not given in full),-0.317,-0.756,-0.0909,0.083,-0.227,0.271,0.441,-1.02 (inactive),0.0633,-0.0994
CCCNC(=O)[C@@]1(C)c2ccccc2C(=O)N(c2ccc(C)cn2)[C@H]1c1ccc(CO)cc1,0.294,0.0231,-0.0692,-0.281,0.0657,0.638,0.781,0.683 (inactive),-0.215,-0.219
CC1CC/C=C\[C@H]2OC34C=CCN(c5ccc(Cl)cc5)C(=O)[C@H]3N(C(C)CO)C(=O)[C@]4(C)C2C(=O)O1 (stereo not given in full),0.0528,-0.591,-0.143,-0.172,-0.807,-0.154,0.886,0.242 (inactive),-0.732,-0.0618
C=C(COC)C(=O)CC[C@@H](OC(C)=O)c1cccc(OCCO)c1,-0.0369,-0.489,-0.085,0.243,-0.0381,-0.372,0.691,-0.721 (inactive),-0.204,-0.249
NC(=O)NCC#Cc1ccc2c(c1)[C@]1(C(=O)N2)[C@H](c2ccccc2OCCO)N2[C@H](c3ccccc3)[C@H](c3ccccc3)OC(=O)[C@H]2[C@@H]1C(=O)O,0.129,0.443,-0.0383,-0.0167,-0.243,1.11,-0.0034,0.233 (inactive),-0.362,-0.438
CC(C)[Si]1(C(C)C)OCc2cc(C3CC3)nc(-c3ccc(Oc4ccccc4)cc3)c21,-0.0872,-0.502,-0.207,-0.18,-0.393,-0.65,-0.791,-0.343 (inactive),-0.15,-0.469
CCCCCN1CC=CC23O[C@@H]4/C=C\CCCOC(=O)C4[C@H]2C(=O)N(C(C)CO)[C@@H]3C1=O (stereo not given in full),0.378,-1.3,-0.219,-0.756,-0.814,1.15,1.16,-0.508 (inactive),-0.738,-0.399
COc1ccc([Si](C)(C)[C@H]2[C@H](CC(=O)N3Cc4ccccc4C[C@H]3CO)O[C@@]3(C(=O)N(Cc4ccc(N5CCOC5=O)cc4)c4ccccc43)[C@@H]2C)cc1,-0.315,0.443,-0.0583,0.345,0.236,0.744,1.1,-4.08 (inactive),0.315,-0.0296
COCCOC(=O)N1C(=O)[C@@]2(c3cc(C#CC4=CCCCC4)ccc31)[C@H](c1ccccc1OCCO)N1[C@H](c3ccccc3)[C@H](c3ccccc3)OC(=O)[C@H]1[C@@H]2C(=O)N1CCN(c2ncccn2)CC1,-0.463,0.434,-0.0536,0.538,1.07,0.373,1.13,-0.624 (inactive),0.469,-0.321
O[C@@H](Cc1ccccc1)[C@@H](/C=C/C1CC1)N(CC#Cc1ccccc1)Cc1ccccc1Br,1.53,-0.614,-0.157,-0.763,-0.836,-0.0422,-0.0401,-0.507 (inactive),-0.221,-0.19
CC(c1ccccc1)C(O)C1C=CC2C(=O)N(C)C(=O)C2N1Nc1ccccc1 (stereo not given),0.799,-0.146,0.362,0.796,1.63,1.43,1.25,0.796 (inactive),0.814,0.0578
COc1cc(OC)c(C(O)C2C=CC3C(=O)N(Cc4ccccc4)C(=O)C3N2n2cnnc2)cc1Br (stereo not given),-0.245,2.19,-0.0131,0.919,0.36,1.32,1.12,0.569 (inactive),1.35,-0.0645
C=CCOC(=O)[C@@]1(Cc2ccccc2)C[C@H]2CO[C@H](c3ccc(OC)cc3)N2C1=O,-0.442,0.366,-0.12,0.252,0.0925,-0.294,0.209,-1.33 (inactive),-0.135,0.0373
